# Inconclusive results are not listed. Entries that show only a call come without a potency. A number with no mark means an inactive call. Calls of active or inactive are those of the source. The call rests on the fitted dose curve; in most records, active means well fitted cell-killing curve with a large enough effect; inconclusive means small, poorly fitted or top-dose-only effect, or effect the other way; inactive means flat fitted curve, though single readings scatter. *1 amine or outer side, *2 acyl side, *3 side chain or, on linkers, in order; H or OH if unused. Where a SMILES comes first, the peptide text is derived from it. [ ]: non-standard residue; d: D form. X13 = O=C(C(CC(O)CO)O[*:1])[*:2]; NMeV = CN[CH](C(=O)O)C(C)C; NMeA = CN[CH](C)C(=O)O; βAla = NCCC(=O)O
# System: C33A
# Assay: Primary qHTS to identify gynecologic anti-cancer compounds using libraries of approved drugs and bioactive compounds (AID 1345084); further: nearly all actives have a fitted effect of over 55% in size
# Settings: Gynecologic cancer cell panel viability, ATPlite luminescence, 48 h; series mostly up to 57.5 µM
# How it was run: (§1)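 In this quantitative HTS, cell killing is estimated from loss of ATP-dependent luciferase light. Cells see five compound concentrations over a 48 h exposure.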
Compound,Potency,"activity change, negative = cytotoxicity"
NC(Cc1c[nH]c2ccc(O)cc12)C(=O)O (centres undefined),inactive,
CCN=C1N[C@@H]2[C@@H](O)[C@H](O)[C@@H](CO)O[C@@H]2S1,inactive,
O=C(NC1CCN(CC(F)(F)F)CC1)c1ccc(-c2cccc(F)c2)nc1,inactive,
COc1cc(/C=C/C(=O)O[C@H]2[C@@H]3C=CO[C@@H](O[C@@H]4O[C@H](CO)[C@@H](O)[C@H](O)[C@H]4O)[C@@H]3[C@@]3(CO)O[C@@H]23)ccc1O,inactive,
C[C@@H]1[C@H](O)[C@@H]2OC(=O)C3=C2[C@H](CCC3)[C@@]12C[C@@H](c1ccoc1)OC2=O,inactive,
CC1OC(OC2CCC3(C)C(CCC4(C)C3C=CC35OCC6(CCC(C)(C)CC63)CCC45C)C2(C)CO)C(OC2OC(CO)C(O)C(O)C2O)C(O)C1OC1OC(CO)C(O)C(O)C1O (centres undefined),,0.873% [at 11.6 µM]
CCC(C)C1NC(=O)C2CCCN2C(=O)C(CC(O)CO)OC(=O)CCNC(=O)C(C)N(C)C(=O)C(C(C)C)N(C)C1=O (centres undefined) (cyclo([X13]PI[NMeV][NMeA][βAla]); configuration not given here),inactive,
CC(O)C(=O)/C=C/C=C/C(=O)OC1C=C2COC(=O)C2(O)C2(C)CCCC(C)(C)C12 (centres undefined),inactive,
CC(C)C(O)(CO)CCO[C@@H]1O[C@H](CO[C@H]2OC[C@](O)(CO)[C@H]2O)[C@@H](O)[C@H](O)[C@H]1O (some centres undefined),inactive,
Nc1ncnc2c1ncn2[C@H]1O[C@@H](C(=O)N2CCN(CC(=O)Nc3cccc4c3CNC4=O)CC2)[C@H](O)[C@@H]1O,inactive,

# System: CAOV3
# Assay: as above
# Settings: Gynecologic cancer cell panel viability, ATPlite luminescence, 48 h; series mostly up to 57.5 µM
# How it was run: as §1
Compound,Potency,"activity change, negative = cytotoxicity"
COC(=O)C1=CO[C@@H](O[C@@H]2O[C@H](CO[C@@H]3O[C@H](CO)[C@@H](O)[C@H](O)[C@H]3O)[C@@H](O)[C@H](O)[C@H]2O)[C@@H]2C(CO)=CC[C@H]12,inactive,
CSCC1OC(n2cnc3c(=O)[nH]cnc32)C(O)C1O (centres undefined),inactive,
COc1cc(C)c(C(=O)OC2C(C)OC(OC3CCC(C)C4C3C=C(C)C3/C(C)=C\CC/C(C)=C/C5(C)C=C(C(=O)O)C(C)CC56OC(=O)/C(=C(\O)C34C)C6=O)C(O)C2O)c(OC)c1 (centres undefined),,11.9% [at 11.6 µM]
OC[C@H]1O[C@@H](OCc2ccccc2)[C@H](O[C@@H]2OC[C@@H](O)[C@H](O)[C@H]2O)[C@@H](O)[C@@H]1O,inactive,
Nc1ccc(-n2nc(C(F)(F)F)cc2C(F)(F)F)cc1,inactive,
Oc1ccc(CC2NCCc3cc(O)c(O)cc32)cc1 (centres undefined),inactive,
NCCCCN(Cc1nc2ccccc2[nH]1)[C@H]1CCCc2cccnc21,inactive,
C/C(=C\C1CCC(C)C2CCC3(C)OC123)C(=O)O (centres undefined),inactive,
CC1=C2C3OC(=O)C(C)C3(O)CCC2(C)CCC1 (centres undefined),inactive,
O=C(N[C@H](Cc1ccccc1)C(=O)O)c1sc2cc(F)ccc2c1Cl,inactive,
CC(=O)c1ccc(O[C@@H]2O[C@H](CO[C@@H]3OC[C@@H](O)[C@H](O)[C@H]3O)[C@@H](O)[C@H](O)[C@H]2O)cc1,inactive,
C=C1C[C@H](O)[C@@H](O)[C@@]2(C)C1[C@@H](O)[C@H]1OC(=O)C3[C@@H](C)[C@@H](O)[C@H](O)C2[C@]31C (some centres undefined),inactive,
CCCC/C=C\CCCCCc1cc(=O)c2ccccc2n1C,inactive,
Cn1cc(Nc2cnccc2C(=O)O)c2cccnc21,inactive,
C[C@H]1[C@H](C)C[C@@H](C(=O)O)C2CC[C@]3(C)C(=CC[C@@H]4[C@@]5(C)CC[C@H](O)C(C)(C)[C@@H]5CC[C@]43C)[C@@H]21 (some centres undefined),inactive,
C=CC(C)(O)CC/C=C(\C)C(=O)O[C@@H]1[C@@H](O)[C@H](OC(C)(C=C)CC/C=C(\C)C(=O)O)O[C@H](CO)[C@H]1OC(=O)/C(C)=C/CCC(C)(O)C=C (some centres undefined),inactive,
CC1(C)CC[C@]2(C(=O)O[C@@H]3O[C@H](CO)[C@@H](O)[C@H](O)[C@H]3O)CC[C@]3(C)C(=CCC4[C@@]5(C)CC[C@H](O[C@@H]6O[C@H](C(=O)O)[C@@H](O)[C@H](O)[C@H]6OC6OC(CO)C(O)C(O)C6O)C(C)(C)C5CC[C@]43C)[C@@H]2C1 (some centres undefined),,8.5% [at 11.6 µM]
COc1cccc(C)c1C(=O)O[C@@H]1C[C@H](O[C@H]2[C@H](O)C[C@H](O[C@@H]3CCC[C@H]4[C@H]3C=C[C@@H]3CCCC/C=C/[C@H]5C=C(C(=O)O)[C@@H](C)C[C@@]56OC(=O)C(=C6O)OC(=O)[C@@]34C)O[C@@H]2C)O[C@H](C)[C@H]1O,,3.73% [at 11.6 µM]
CC(C)CC(=O)OC[C@@]1(O)C[C@@]23CC[C@H]4[C@@](C)(CCC[C@@]4(C)C(=O)O)[C@@H]2CC[C@@H]1C3,inactive,
C=C[C@H]1[C@H](O[C@@H]2O[C@H](CO)[C@@H](O)[C@H](O)[C@H]2O)OC=C(C(=O)OC)[C@H]1CC=O,inactive,

Compound,Potency,"activity change, negative = cytotoxicity"
C=C1C(=O)OC2CC(COC(=O)C(C)C)=C(C(C)CCCOC(C)=O)[C@@H](OC(C)=O)C12 (some centres undefined),inactive,
CC1=C2C(=O)C=C(CO[C@@H]3O[C@H](CO)[C@@H](O)[C@H](O)[C@H]3O)[C@@H]2[C@H]2OC(=O)[C@H](C)[C@@H]2[C@@H](O)C1,inactive,
C=C1C(=O)O[C@@H]2CC(C)=C([C@@H](C)CCCOC(C)=O)[C@@H](O)[C@H]12,inactive,
CC1=COC(OC2OC(CO)C(O)C(O)C2O)C2C(CO)CC(OC(=O)/C=C/c3ccc(O)cc3)C12 (centres undefined),inactive,
COc1cccc(OC)c1-c1ccc(C[C@H](NC(=O)c2c(Cl)cccc2Cl)C(=O)O)cc1,inactive,
C/C=C/C(=O)OC1/C=C/C(O)C(OC(C)=O)CCC(=O)OC1C (centres undefined),inactive,
CC1(C)[C@H]2C[C@H](C/C=C\CCCC(=O)O)[C@@H](NC(=O)c3csc4ccc(O)cc34)[C@@H]1C2,inactive,
CC(=O)/C=C/C1C(C)CC(O[C@@H]2O[C@H](CO)[C@@H](O)[C@H](O)[C@H]2O)CC1(C)C (some centres undefined),inactive,
COC(=O)c1ccccc1O[C@@H]1O[C@H](CO[C@@H]2OC[C@@H](O)[C@H](O)[C@H]2O)[C@@H](O)[C@H](O)[C@H]1O,inactive,
NC(Cc1c[nH]c2ccc(O)cc12)C(=O)O (centres undefined),inactive,
CCN=C1N[C@@H]2[C@@H](O)[C@H](O)[C@@H](CO)O[C@@H]2S1,inactive,
O=C(NC1CCN(CC(F)(F)F)CC1)c1ccc(-c2cccc(F)c2)nc1,inactive,
COc1cc(/C=C/C(=O)O[C@H]2[C@@H]3C=CO[C@@H](O[C@@H]4O[C@H](CO)[C@@H](O)[C@H](O)[C@H]4O)[C@@H]3[C@@]3(CO)O[C@@H]23)ccc1O,inactive,
C[C@@H]1[C@H](O)[C@@H]2OC(=O)C3=C2[C@H](CCC3)[C@@]12C[C@@H](c1ccoc1)OC2=O,inactive,
CC1OC(OC2CCC3(C)C(CCC4(C)C3C=CC35OCC6(CCC(C)(C)CC63)CCC45C)C2(C)CO)C(OC2OC(CO)C(O)C(O)C2O)C(O)C1OC1OC(CO)C(O)C(O)C1O (centres undefined),,14% [at 11.6 µM]
CCC(C)C1NC(=O)C2CCCN2C(=O)C(CC(O)CO)OC(=O)CCNC(=O)C(C)N(C)C(=O)C(C(C)C)N(C)C1=O (centres undefined) (cyclo([X13]PI[NMeV][NMeA][βAla]); configuration not given here),inactive,
CC(O)C(=O)/C=C/C=C/C(=O)OC1C=C2COC(=O)C2(O)C2(C)CCCC(C)(C)C12 (centres undefined),inactive,
CC(C)C(O)(CO)CCO[C@@H]1O[C@H](CO[C@H]2OC[C@](O)(CO)[C@H]2O)[C@@H](O)[C@H](O)[C@H]1O (some centres undefined),inactive,
Nc1ncnc2c1ncn2[C@H]1O[C@@H](C(=O)N2CCN(CC(=O)Nc3cccc4c3CNC4=O)CC2)[C@H](O)[C@@H]1O,inactive,

# Reference: PubChem BioAssay (NCATS)
